In PubChem BioAssay (NCI):
This is part of a sample that, as a whole, favours compounds with a hit. Of some 79,000 tested, about 15% had one in any assay. Rule as the data show it: active = growth inhibition above about 70%; inactive = the rest.

Assays:
[1] = NCI Yeast Anticancer Drug Screen. Data for the rad50 strain (AID 155);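 also: 0% = growth of vehicle-only cultures of the same strain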; conditions: S. cerevisiae rad50 strain growth inhibition; at 50.0 µM; active compounds read high
Summary of the method: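 Vehicle-treated cultures provide the reference for the growth inhibition reported for compound-exposed, repair-deficient yeast.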

[2] = NCI Yeast Anticancer Drug Screen. Data for the mec2-1 strain (AID 157); conditions: S. cerevisiae mec2-1 strain, at 50.0 µM, active compounds read high
Summary of the method: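 Vehicle-treated cultures served as reference for growth inhibition of compound-exposed mec2-1 yeast.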

[3] = NCI Yeast Anticancer Drug Screen. Data for the sgs1 mgt1 strain (AID 161);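 also: 0% = growth of cultures given vehicle only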; conditions: S. cerevisiae sgs1 mgt1 strain, at 50.0 µM, active compounds read high
Summary of the method: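 Read-out: growth inhibition vs vehicle controls. Cells: mutant yeast strain deficient in DNA damage repair.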

[4] = NCI Yeast Anticancer Drug Screen. Data for the cln2 rad14 strain (AID 165);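 also: 0% = growth equal to vehicle treated cultures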; conditions: S. cerevisiae cln2 rad14 strain, at 50.0 µM, active compounds read high
Summary of the method: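 Each compound was tested on cln2 rad14 yeast. Inhibition of growth was calculated against vehicle-exposed controls.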

[5] = NCI Yeast Anticancer Drug Screen. Data for the bub3 strain (AID 167); conditions: S. cerevisiae bub3 mutant strain, at 50.0 µM, active compounds read high
Summary of the method: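 Mutant yeast screening strain plus compound; vehicle-treated cultures serve as the 0% inhibition reference.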

[6] = NCI Yeast Anticancer Drug Screen. Data for the mlh1 rad18 strain (AID 175); conditions: S. cerevisiae mlh1 rad18 strain growth inhibition; at 50.0 µM; active compounds read high
Summary of the method: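 Vehicle-treated cultures served as the reference for growth inhibition in a yeast strain carrying DNA damage repair alterations exposed to each compound.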

Measured: growth inhibition

CC1CN(C(=S)Nc2cccc3ccccc23)CC(C)O1 (stereo not given)
inactive: [1] 19.4% | [2] 36.5% | [3] 44.9% | [4] 22% | [5] 44.8% | [6] 7.8%

CCC(C(=O)O)C1=CCCc2c(C)ccc(C)c21 (stereo not given)
inactive: [1] 23.6% | [2] 13.2% | [3] 21.6% | [4] 25.3% | [5] 11.7% | [6] 23.2%

COC(=O)C(Cc1cn(C(C)=O)c2ccccc12)P(=O)(OC)OC (stereo not given)
inactive: [1] -13.3% | [2] -40.1% | [3] -5.25% | [4] 13% | [5] 25.4% | [6] -11.8%

Cc1ccc(NCC(O)CN2CCCC2)cc1 (stereo not given)
inactive: [1] 12.3% | [2] 5.35% | [3] 12.5% | [4] -26.4% | [5] -14.9% | [6] 12.1%

CCn1c2ccc(N(C)C)cc2c2cc(N(C)C)ccc21
inactive: [1] -25.4% | [2] -38.5% | [3] -24.1% | [4] -38.8% | [5] -18.5% | [6] -52.4%

O=C(C[n+]1ccccc1Cc1ccccc1)c1ccccc1
inactive: [1] -6.6% | [2] -4.2% | [3] -14% | [4] -11.6% | [5] -11.4% | [6] -17.9%

CCN(CC)C1Oc2cc3c(cc2C(c2cc(OC)c(O)c(OC)c2)C1C)OCO3 (stereo not given)
inactive: [1] -14.6% | [2] -23.9% | [3] -7.7% | [4] 3.35% | [5] -7.1% | [6] 3.85%

CC1C(=O)N(c2ccccc2)C1c1ccccc1 (stereo not given)
inactive: [1] -18.6% | [2] -31.3% | [3] -11.9% | [4] -24.6% | [5] 2.95% | [6] -19.6%

C/C(C(=O)O)=C(\C)c1ccccc1
inactive: [1] -0.7% | [2] -0.75% | [3] -0.9% | [4] -15.6% | [5] 2.1% | [6] 5.2%

O=[N+]([O-])C1CCC(N=Nc2c(O)ccc3ccccc23)CC1 (stereo not given)
inactive: [1] -9.95% | [2] 3.6% | [3] 4.65% | [4] -27% | [5] -50.6% | [6] -0.6%

CCOC(=O)CCC(NC(=O)C(CCC(=O)OCC)NC(=O)C(Cc1ccc([N+](=O)[O-])cc1)NC(C)=O)C(=O)NNC(=O)OC(C)(C)C (stereo not given)
inactive: [1] -22.8% | [2] -28.4% | [3] -17% | [4] -3.35% | [5] -23.6% | [6] -7.3%

COc1cc2nccnc2c(N)c1OC
inactive: [1] 14.6% | [2] 7.65% | [3] 7.75% | [4] -1.7% | [5] -0.95% | [6] 19.9%

NS(=O)(=O)c1ccc(NC(=O)Nc2cccc(Cl)c2)cc1
inactive: [1] 1.35% | [2] 12.6% | [3] 15.5% | [4] -4.9% | [5] 46.4% | [6] -11.3%

O=C(O)COc1ccccc1F
inactive: [1] -27.9% | [2] 12.1% | [3] -14.4% | [4] -25.9% | [5] 3% | [6] -3.85%

O=[N+]([O-])c1cc2ccccc2nc1-c1ccccc1
inactive: [1] 15.6% | [2] 4.2% | [3] -0.55% | [4] 6.95% | [5] 7.2% | [6] 6.15%

COC(=O)NC(c1ccccc1)C(C)I (stereo not given)
inactive: [1] 7.3% | [2] -0.6% | [3] -2.85% | [4] -9.65% | [5] 3.25% | [6] 12.3%

CC(=O)OCC(C)Cc1ccccc1 (stereo not given)
inactive: [1] 6.35% | [2] 13.8% | [3] -0.25% | [4] 8.2% | [5] 1.9% | [6] -2.25%

O=C1C=CC(=O)N1Cc1ccco1
inactive: [1] -3.7% | [2] -16.8% | [3] 5.9% | [4] 8.5% | [5] 10.1% | [6] -16.6%

C1=C(C2=CCCCC2)CCCC1
inactive: [1] -1.35% | [2] 6% | [3] -4.35% | [4] -42.9% | [5] 4.8% | [6] 4.15%

O=C(c1ccccc1)N1CC2CCC1CN2C(=O)c1ccccc1
inactive: [1] 15.8% | [2] 15.2% | [3] 4% | [4] 6.95% | [5] 42.7% | [6] -8.45%

COc1ccc(-n2c(CCCC(=O)O)nc3c2C(=O)c2ccccc2C3=O)cc1
inactive: [1] 20.4% | [2] 23.8% | [3] 25.5% | [4] 17.1% | [5] 25.1% | [6] 33.5%

COc1ccc(Cl)cc1NC(=O)c1ccccc1C(=O)O
inactive: [1] 1.2% | [2] 20.9% | [3] -3.2% | [4] -4.3% | [5] 12.4% | [6] -26.1%

COC1=C(c2ccccc2)P(=O)(Cc2ccccc2)C2CCCC12 (stereo not given)
inactive: [1] 4.95% | [2] 21.4% | [3] 35.9% | [4] 7.6% | [5] 21.4% | [6] -17.3%

CC(NC(=O)CCl)c1ccccc1 (stereo not given)
inactive: [1] 23.7% | [2] -12.2% | [3] -12.9% | [4] 14.4% | [5] 4.25% | [6] 36.4%

COC(=O)C(=O)C(/C=N/C(=S)Nc1ccc(S(=O)(=O)Nc2nccs2)cc1)=C(\O)c1c(C)[nH]c2ccccc12
inactive: [1] 39.1% | [2] 23.8% | [3] 35% | [4] 5.2% | [5] 35.9% | [6] 29.8%

COC(=O)c1nc(=S)[nH]c(C(=O)OC)c1C(=O)c1ccccc1
inactive: [1] -25.9% | [2] -12.9% | [3] -27.4% | [4] 36% | [5] -25.4% | [6] -16.4%

CS(=O)(=O)c1nsc(N)n1
inactive: [1] -14% | [2] -8.6% | [3] -5.25% | [4] 2.15% | [5] -0.1% | [6] 2.7%

CC(C)(SC(=N)N)B(O)O
inactive: [1] -3.2% | [2] -12.3% | [3] -6.55% | [4] 9.35% | [5] -8.35% | [6] -7.7%

Cc1ccc(N2C(=O)CNC2=O)cc1
inactive: [1] -10.3% | [2] -5% | [3] -7.8% | [4] -27.2% | [5] 1.2% | [6] -6.45%

O=c1cc(-c2ccccc2)nc(/C=C(\O)c2ccncc2)n1-c1ccccc1
inactive: [1] -4.25% | [2] -18.9% | [3] 0.4% | [4] 10.1% | [5] 15.5% | [6] -8.15%

Nc1ccc(C(=O)N/C(=C\c2cccc([N+](=O)[O-])c2)c2nc3ccc(Cl)cc3[nH]2)cc1
inactive: [1] -10.1% | [2] -21.4% | [3] -25.3% | [4] -17.9% | [5] 1% | [6] -15.9%

CCOC(=O)c1c(-c2ccccc2)nn(CC(N)=O)c1CO
inactive: [1] -15.9% | [2] -5.15% | [3] 10.4% | [4] 23.1% | [5] 18.2% | [6] -10.7%

O=[N+]([O-])c1ccc(OP2(Oc3ccc([N+](=O)[O-])cc3)=NP(Oc3ccc([N+](=O)[O-])cc3)(Oc3ccc([N+](=O)[O-])cc3)=NP(Oc3ccc([N+](=O)[O-])cc3)(Oc3ccc([N+](=O)[O-])cc3)=NP(Oc3ccc([N+](=O)[O-])cc3)(Oc3ccc([N+](=O)[O-])cc3)=N2)cc1
inactive: [1] -4.5% | [2] -7.9% | [3] -6.35% | [4] -3.7% | [5] -1.65% | [6] -17.2%

COC(=O)C(C)c1cc2ccccc2[nH]1 (stereo not given)
inactive: [1] -8% | [2] -8.65% | [3] 0.9% | [4] -11.4% | [5] -46.7% | [6] 0.75%

CC1=CC(=O)c2ccc3c4ccccc4n(C)c3c2C1=O
inactive: [1] -16.7% | [2] -35.1% | [3] -13.9% | [4] 0.2% | [5] -2.9% | [6] -19.9%

CCOc1nc(N)nc(C)c1N=Nc1ccc(O)cc1
inactive: [1] -5.7% | [2] 6.2% | [3] 0.85% | [4] -43% | [5] -2.4% | [6] -0.4%

CCN(CC)CCCNc1ccnc2ccc(Cl)cc12
inactive: [1] -9.9% | [2] -15.6% | [3] 5.45% | [4] -17.9% | [5] 13.9% | [6] 2.55%

CCOC(=O)C1=C(C(=O)c2ccc(OC)cc2)C(c2cccc([N+](=O)[O-])c2)C(C(=O)c2ccc(OC)cc2)=C(C(=O)OCC)N1
inactive: [1] -30.8% | [2] -1.6% | [3] -2.5% | [4] -2.85% | [5] -6.45% | [6] 2%

O=S(=O)(O)C(O)c1ccncc1 (stereo not given)
inactive: [1] -38.2% | [2] -41% | [3] -6.15% | [4] -1.8% | [5] -4.25% | [6] -22.7%

Cc1cc(C)c(OCC(O)CO)c(C)c1 (stereo not given)
inactive: [1] 2.45% | [2] -26.1% | [3] 14.7% | [4] -10.1% | [5] 5.9% | [6] -8.8%
